Experimental data as given in PubChem BioAssay (EPA / NIEHS).
Inconclusive results are not listed. Activity calls are given as the source filed them. How the source made its calls: active means hit-call score of the fitted dose curve at least 0.9, where 1 is the maximum; inconclusive means response in the unintended direction; inactive means score below 0.9.

Read-out: ABC Transporter (ABCB1), ABCB1 (gene 5243)
Assay: CLD_ABCB1_24hr: CellzDirect (CLD) Gene Expression Assay for ABC Transporter (ABCB1) at 24 hours (AID 2283684);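 on AC50: potency for increase in ABCB1 mRNA relative to DMSO vehicle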
Description: CLD_24hr is a cell-based, multiplexed-readout assay that uses hepatocyte, a human liver primary cell, with measurements taken at 24 hours after chemical dosing in a 96-well plate.CLD_ABCB1_24hr is one of 16 assay component(s) measured or calculated from the CLD_24hr assay. It is designed to make measurements of mRNA induction, a form of inducible reporter, as detected with chemiluminescence signals by Quantitative Nuclease Protection Assay (qNPA) technology.Data from the assay component CLD_ABCB1_24hr was analyzed at the endpoint, CLD_ABCB1_24hr, in the positive analysis fitting direction relative to DMSO as the negative control and baseline of activity. Using a type of inducible reporter, gain-of-signal activity can be used to understand changes in the reporter gene as they relate to the gene ABCB1. Furthermore, this assay endpoint can be referred to as a primary readout. To generalize the intended target to other relatable targets, this assay endpoint is annotated to the transporter intended target family, where subfamily is ABC transporter.
Human hepatocyte cultures were treated daily for two consecutive days with fresh dosing solutions containing appropriate concentrations of the 320 ToxCast chemicals (chemical identities were blinded to CellzDirect and other ToxCast collaborators), vehicle control (0.2% DMSO), and positive control inducers as summarized in Table 1. Due to the large number of treatment groups and chemicals examined, the ToxCast chemicals were divided into two groups (spanning two independent cultures of hepatocytes from separate donor preparations (Hu778: ToxCast plates 1 and 2; Hu776: ToxCast plates 3 and 4). Each preparation of human hepatocyte cultures was treated with respective vehicle control, medium only control, set of six positive controls/reference chemicals for the five hepatic receptor pathways, and a subset of eight of the ToxCast chemicals (indoxacarb, pyrithiobac-sodium, norflurazon, cyhalofop-butyl, methomyl, thiram, acetochlor, and propiconazole). These replicate data, coupled with internal replicates designed within the blinded ToxCast chemical library, provided additional data to evaluate interindividual differences between hepatocyte preparations and their potential impact on chemical profiles.Cell morphology and integrity were evaluated using phase-contrast microscopy as an indicator of hepatocyte cell health (Tyson & Green, 1987). Cultures for each treatment group (i.e., media, vehicle [0.2% DMSO], positive control inducers [multiple concentrations], and the ToxCast chemicals [multiple concentrations]) were observed and cell morphology was assessed relative to vehicle control cultures at each harvest time point (0, 6, 24, or 48 h). […] Images were evaluated at the conclusion of the study to assess changes in cell integrity and account for the effects of chemical exposure on uncharacteristic changes in concentration-dependent gene expression profiles. The results from these determinations of apparent cytotoxicity were annotated (yes/no) alongside the corresponding qNPA data for reference.At the conclusion of each treatment period, hepatocyte cultures (96-well) were washed with 1 volume of HBSS, lysed by addition of 25 ul ArrayPlate lysis buffer (HTG, Tucson, AZ), and 70 ul/well of Denaturation Oil, denatured by incubation at 95C for 10 min, and frozen at approximately -70C until analysis by nuclease protection assay (qNPA) (Roberts et al., 2007). For qNPA analysis, cell lysates were thawed at 50C for approximately 30 min, qNPA probes were added, and samples were incubated at 95C for 10 min to begin the detection process by denaturing the target RNA, dissociating the duplexes and secondary structure hybridization. At the conclusion of the hybridization period, S1 nuclease reagent was added to each sample to digest all nonprotected nucleotides at 50C for 60-90 min. […]

Structure (SMILES)	outcome	AC50
CS(=O)(=O)c1ccc(C(=O)C2C(=O)CCCC2=O)c([N+](=O)[O-])c1	inactive	–
CCNP(=S)(OC)O/C(C)=C/C(=O)OC(C)C (stereo not given)	inactive	–
Cn1c(-c2ccccc2)cc(-c2ccccc2)[n+]1C	inactive	–
CCSC(=O)N1CCCCCC1	inactive	–
O=C(Nc1ccccc1-c1ccc(Cl)cc1)c1cccnc1Cl	inactive	–
CCCCC(C#N)(Cn1cncn1)c1ccc(Cl)cc1 (stereo not given)	inactive	–
COc1cc(OC)nc(NC(=O)NS(=O)(=O)c2ncccc2OCC(F)(F)F)n1	inactive	–
CCCCOCN(C(=O)CCl)c1c(CC)cccc1CC	inactive	–
Nc1cnn(-c2ccccc2)c(=O)c1Cl	inactive	–
Cc1c(COC(=O)[C@@H]2[C@H](/C=C(\Cl)C(F)(F)F)C2(C)C)cccc1-c1ccccc1	–	29.9 µM (active)
CC(C)NC(=O)N1CC(=O)N(c2cc(Cl)cc(Cl)c2)C1=O	inactive	–
CCCCC(O)(Cn1cncn1)c1ccc(Cl)cc1Cl (stereo not given)	–	31.9 µM (active)
CO/N=C(/C1=NOCCO1)c1ccccc1Oc1ncnc(Oc2ccccc2Cl)c1F	inactive	–
CC(C)C1(C)N=C(c2ncccc2C(=O)O)NC1=O (stereo not given)	inactive	–
O=C(O)c1c(Cl)ccc2cc(Cl)cnc12	inactive	–
COC(=O)N(C(=O)N1CO[C@@]2(C(=O)OC)Cc3cc(Cl)ccc3C2=N1)c1ccc(OC(F)(F)F)cc1	inactive	–
CC1(C)CCC(=Cc2ccc(Cl)cc2)C1(O)Cn1cncn1 (stereo not given)	inactive	–
CCOc1nc(C(Cl)(Cl)Cl)ns1	inactive	–
CC1(C)C(C=C(Cl)Cl)C1C(=O)OC(C#N)c1cccc(Oc2ccccc2)c1 (stereo not given)	inactive	–
COc1cc(Cl)c(OC)cc1Cl	inactive	–

Structure (SMILES)	outcome	AC50
COCC(C)N(C(=O)CCl)c1c(C)csc1C (stereo not given)	inactive	–
N#Cc1c(Cl)cccc1Cl	inactive	–
COC(=O)c1c(C(F)F)nc(C(F)(F)F)c(C2=NCCS2)c1CC(C)C	inactive	–
COCC(=O)N(c1c(C)cccc1C)C(C)C(=O)OC (stereo not given)	inactive	–
CC(C)N1C(=O)N(c2ccccc2)CSC1=NC(C)(C)C	inactive	–
CS(=O)(=O)c1cc(C(F)(F)F)ccc1C(=O)c1cnoc1C1CC1	inactive	–
CC(C)Oc1cccc(NC(=O)c2ccccc2C(F)(F)F)c1	inactive	–
COC(=O)NS(=O)(=O)c1ccc(N)cc1	inactive	–
Clc1cccc(C(Cl)(Cl)Cl)n1	inactive	–
O=c1n(Cl)c(=O)n(Cl)c(=O)n1Cl	inactive	–
Clc1nc(Cl)nc(Nc2ccccc2Cl)n1	inactive	–
Nc1c(Cl)c(Cl)nc(C(=O)O)c1Cl	inactive	–
CC(C)Nc1nc(Cl)nc(NC(C)C)n1	inactive	–
CCOc1nc(F)cc2nc(S(=O)(=O)Nc3c(Cl)cccc3Cl)nn12	inactive	–
CCOc1cc(C(C)(C)C)ccc1C1COC(c2c(F)cccc2F)=N1 (stereo not given)	inactive	–
O=P(O)(O)CCCl	inactive	–
CN=C=S	inactive	–
CSC(=O)c1c(C(F)F)nc(C(F)(F)F)c(C(=O)SC)c1CC(C)C	inactive	–
C=C(C)CN(CC)c1c([N+](=O)[O-])cc(C(F)(F)F)cc1[N+](=O)[O-]	inactive	–
O=C1C2CC=CCC2C(=O)N1SC(Cl)(Cl)Cl (stereo not given)	inactive	–
